# According to PubChem BioAssay (EPA / NIEHS):
# Several values for one entry are separate records, joined by “and”; a condition that tells them apart may be missing. Equal entries are not always repeated. Some compounds were tested as several samples or in several runs, with calls that do not always agree. Activity calls are given as the source filed them. The calls were made as follows: active = hit-call score of the fitted dose curve at least 0.9, where 1 is the maximum; inactive = score below 0.9.
# Experiment: ATG_PXRE_CIS: Attagene CIS-FACTORIAL HepG2 Assay for human Pregnane X Receptor Element (PXRE) (AID 2282957)
# Details: HepG2 Attagene CIS-FACTORIAL PXRE reporter, mRNA; actives raise or lower the signal
# Procedure: ATG_CIS is a cell-based, multiplexed-readout assay that uses HepG2, a human liver cell line, with measurements taken at 24 hours after chemical dosing in a 24-well plate.ATG_PXRE_CIS is one of 52 assay component(s) measured or calculated from the ATG_CIS assay. It is designed to make measurements of mRNA induction, a form of inducible reporter, as detected with fluorescence intensity signals by Reverse transcription polymerase chain reaction (RT-PCR) and Capillary electrophoresis technology.Data from the assay component ATG_PXRE_CIS was analyzed into 1 assay endpoint. This assay endpoint, ATG_PXRE_CIS, was analyzed with bidirectional fitting relative to DMSO as the negative control and baseline of activity. Using a type of inducible reporter, measures of mRNA for gain or loss-of-signal activity can be used to understand the reporter gene at the transcription factor-level as they relate to the gene NR1I2. Furthermore, this assay endpoint can be referred to as a primary readout, because this assay has produced multiple assay endpoints where this one serves a reporter gene function. To generalize the intended target to other relatable targets, this assay endpoint is annotated to the nuclear receptor intended target family, where the subfamily is non-steroidal.
# Human liver HepG2 cells are transiently transfected with multiple reporter transcription units (MRTUs) in 6-well plates using FuGene 6 reagent (Roche; 3 ml FuGene/1 mg DNA). The MRTU constructs are regulated by a cis-regulating element (promoter). […] A major difference between the CIS and TRANS system is that in CIS activities of endogenous TFs are measured, whereas the TRANS assay evaluates changes in activities of exogenous, chimeric NR-Gal4 proteins. […] At the end of 24 hour incubation, total RNA was isolated using TriZol reagent (Invitrogen). The isolated RNA is then reverse-transcribed using oligo(dT) primer and Mo-MLV reverse transcriptase (Invitrogen) with DNAse I (Ambion) treatment for 30 min. The one-tenth of the produced cDNA was amplified by PCR using Taq DNA polymerase (Invitrogen) and two reporter sequence-specific primers. The PCR products were fluorescently labeled by primer extension with 6-arboxyfluorescein (6-FAM) 5'-labeled reporter sequence-specific primer (2 min at 95 C, 20 s at 68 C and 10 min at 72 C) and these products were digested with 5U of HpaI (New England Biolabs) for 2h at 37 C. The fragments were purified using Qiaquick PCR columns (Qiagen), analyzed on an ABI 3130xL genetic analyzer (Applied Biosystems) with peak positions identified by using a set of X-rhodamine (ROX)-labeled MapMarker1000 molecular weight standards (BioVentures). The raw capillary electrophoresis data was processed using Attagraph software (Attagene).
Structure (SMILES),outcome,AC50
O=C(O)C1C(C(=O)O)C2(Cl)C(Cl)=C(Cl)C1(Cl)C2(Cl)Cl (stereo not given),inactive,–
Nc1ccc([N+](=O)[O-])cc1Cl,–,67.3 µM (active)
NNC(N)=S,inactive,–
Oc1ccc(I)cc1,inactive,–
Cn1[nH]nnc1=S,inactive,–
CCOP(=S)(NC(C)C)Oc1ccccc1C(=O)OC(C)C (stereo not given),–,0.699 µM (active)
O=P(OCC(Br)CBr)(OCC(Br)CBr)OCC(Br)CBr (stereo not given),–,0.0674 µM (active)
O=[N+]([O-])c1ccc(Cl)c(Cl)c1,–,49.2 µM (active)
c1ccc2c(c1)Nc1ccccc1S2,–,17.1 µM (active)
N#C/C=C/c1ccccc1,inactive,–
O=C(O)C(F)(F)OC(F)(F)C(F)(F)OC(F)(F)C(=O)O,inactive,–
CCCCOCCOP(=O)(OCCOCCCC)OCCOCCCC,–,1.04 µM (active) and 62.9 µM (active)
CSC(C)(C)C=NO,inactive,–
Nc1ccc(Sc2ccc(N)cc2)cc1,–,41.2 µM (active)
CCOP(=S)(OCC)SCS(=O)(=O)CC,–,11.3 µM (active)
CNC(=O)Oc1ccc(N(C)C)c(C)c1,–,38.3 µM (active)
O=C(CBr)OCc1ccccc1,inactive,–
OCC(F)(F)OC(F)(F)C(F)(F)OC(F)(F)C(F)(F)OC(F)(F)F,inactive,–
Cc1cc(C)c(C(=O)P(=O)(c2ccccc2)c2ccccc2)c(C)c1,–,0.199 µM (active)
CCN(CC)C1CCCCC1,inactive,–

Structure (SMILES),outcome,AC50
CC(C)(C)N(NC(=O)c1ccc(Cl)cc1)C(=O)c1ccccc1,–,4.36 µM (active)
CCCCN(CC)C(=O)SCCC,–,25.9 µM (active)
CN(C)C(=O)Cl,inactive,–
CC(O)C#N (stereo not given),inactive,–
CCC1(c2ccccc2)C(=O)N=C(O)NC1=O (stereo not given),–,100 µM (active)
CCOP(=S)(OCC)SCSc1ccc(Cl)cc1,–,3 µM (active)
CCOS(=O)(=O)OCC,inactive,–
Cc1ccc2c(c1N)C(=O)c1ccccc1C2=O,–,4.09 µM (active)
ClC(Cl)c1ccccc1,inactive,–
C/C(=N\NC(=O)Nc1cc(F)cc(F)c1)c1ncccc1C(=O)O,inactive,172 µM (active)
CCCCN(CCCC)N=O,–,42.7 µM (active)
C=CC(=O)OCC(F)(F)C(F)F,inactive,–
Cc1c([N+](=O)[O-])cc2c(c1[N+](=O)[O-])C(C)(C)CC2(C)C,–,0.964 µM (active)
O=[N+]([O-])c1cc(Cl)ccc1Cl,–,56.2 µM (active)
CCOC(=O)c1ccccc1C(=O)OCC,inactive,–
N#Cc1cc([N+](=O)[O-])ccc1N,inactive,–
CCNc1nc(Cl)nc(NC(C)(C)C)n1,–,6.16 µM (active)
C=C(C)C(=O)OCC1CO1 (stereo not given),inactive,–
Cc1ccc(N)cc1N,inactive,–
